# According to PubChem BioAssay (NCI):
# This is part of a sample that, as a whole, favours compounds with a hit. Of some 83,000 tested, about 20% had one in any assay.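 Method: cells in 96-well plates; compound added at one concentration; 48 h incubation; percent growth measured; values under 10 scored active.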 A number with no mark means an inactive call. The source made the active and inactive calls.
# System: HL-60(TB) leukemia
# Assay: NCI-60 one-dose screen, 48 h (100 = growth as untreated, 0 = no growth, -100 = all killed)
# Settings: 10 µM unless noted
row,Structure (SMILES),growth
1,COc1ccc(/C=N\NC(=O)CN2CCN(c3cc4c(cc3F)c(=O)c(C(=O)N/N=C/c3ccc(OC)cc3)cn4C3CC3)CC2)cc1,86.6%
2,Cc1cc2nc(NC(=O)CN3CCN(CCN4C(=O)c5cccc6cccc(c56)C4=O)CC3)sc2cc1C,52.3%
3,CCOC(=O)c1[nH]c(-c2ccc(Cl)cc2)cc1-c1cccnc1,-20.7% (active)
4,CSCCCNC(=O)c1ccc2c(c1)/C(=C/c1[nH]c(C)cc1C)C(=O)N2,46.1%
5,O=C1N/C(=N/N=C(c2ccccc2)c2ccccc2)S/C1=C\c1ccc(Br)cc1,89.1%
6,COc1ccc(-c2nc(SCC(C)C)nc(Nc3ccc([N+](=O)[O-])cc3)c2C#N)cc1,90.5%
7,FC(F)(F)c1cc(Nc2ccc3cc(OCCCN4CCOCC4)ccc3n2)ccc1Cl,29%
8,COc1ncc(-c2ccc3nccc(-c4ccnnc4)c3c2)cc1NS(=O)(=O)c1ccc(F)cc1F,-13.8% (active)
9,O=C(OC[C@@H]1CO1)c1cccc2c(=O)c3ccccc3[nH]c12,-51.4% (active)
10,CCOC(=O)/C=C1\S/C(=N\Nc2ccc([N+](=O)[O-])cc2[N+](=O)[O-])N(Cc2ccccc2)C1=O,76.3%
11,CCN1CCN(C(=O)[C@]23CC[C@@H](C)[C@H](C)[C@@H]2C2=CC[C@@H]4[C@@]5(C)CCC(=O)C(C)(C)[C@@H]5CC[C@@]4(C)[C@]2(C)CC3)CC1,-44.6% (active)
12,CSc1nc(-c2cc3ccccc3o2)cc(-c2ccc(Cl)cc2)c1C#N,126%
13,Cc1sc(NC(=O)c2ccc(C(C)(C)C)cc2)c(C(=O)O)c1C,45.2%
14,C=C1c2c(C)nn(-c3ccc(S(N)(=O)=O)cc3)c2N(C)C23CC1C1(C)c4c(C)nn(-c5ccc(S(N)(=O)=O)cc5)c4N(C)C(C)(CC12)C3 (stereo not given),8.58% (active)
15,Clc1cc(Cl)c(Cl)c(-c2nc(-c3cccnc3)cs2)c1,-3.35% (active)
16,Nc1nccc2c1ccn2-c1ccc(NC(=O)c2ccc(N3CCOCC3)c(C(F)(F)F)c2)cc1,-4.36% (active)
17,CCCCOc1cc(C(=O)NCCN(CC)CC)c2ccccc2n1,96.7%
18,Cc1cc(C)cc(OCC(=O)O)c1,86%
19,C=CCn1c(SCC(=O)Nc2ccc(C(=O)/C=C/c3ccc(OC)cc3)cc2)nnc1-c1ccc(OC)c(OC)c1,58.5%
20,CCN(CC)CCN1CC(=O)Nc2cc(Cl)ccc21,98.9%

row,Structure (SMILES),growth
1,Fc1ccccc1-c1cnn2cc(-c3ccccc3)cnc12,98.6%
2,NC(CC(=O)O)C(=O)OCc1ccccc1 (stereo not given),101%
3,COc1cccc2c1C(=O)c1c(O)c3c(c(O)c1C2=O)C[C@](O)(C(=O)CO)C[C@H]3O[C@@H]1C[C@@H](NC(=O)CCCCCN(C)C2(c3ccc(F)cc3)CC3CCC2C3)[C@H](O)[C@@H](C)O1 (stereo not given in full),84.9%
4,CCC(=O)c1c(C)[nH]c(C)c1C,92.8%
5,c1ccc(C2NCCNC2c2ccccc2)cc1 (stereo not given),103%
6,Cc1cc(N2CCOCC2)nc(N(CCNc2ccnc3cc(Cl)ccc23)Cc2cccs2)n1,-63.2% (active)
7,COc1ccc(C(=O)NCCNc2nccc(-c3c(-c4ccc(F)cc4)nc4sccn34)n2)cc1,88.9%
8,Cc1[nH]c(N=Nc2ccccc2)nc1N=Nc1ccccc1,8.83% (active)
9,COc1ccc(S(=O)(=O)n2ccc(-c3ccc4c(c3)CCC(C)(C)O4)n2)cc1OC,94.7%
10,N/C(=N\OC(=O)c1ccccc1)C(Cc1ccccc1)C(=O)NOC(=O)c1ccccc1 (stereo not given),-1.14% (active)
11,COc1cccc(-c2nn(-c3ccccc3)cc2-c2ccnc(NCCCNC(=O)c3cccc(C(F)(F)F)c3)c2)c1,7.43% (active)
12,O=C(c1ccccc1)N(CCCCl)C(=O)N(CCCCl)C(=O)c1ccccc1,94%
13,Cc1nc(Cl)cc(N(c2cc(Cl)nc(C)n2)c2ncc(C(=O)Nc3c(C)cccc3Cl)s2)n1,81.3%
14,C=C1C(=O)O[C@H]2[C@H]1CC/C(COC(=O)c1cc3cc(Cl)ccc3[nH]1)=C\CC[C@@]1(C)O[C@@H]21,-46% (active)
15,O=S(=O)(NCCNc1cc(-c2c(-c3cccc(O)c3)nc3sccn23)ccn1)c1ccc(Cl)cc1,84.3%
16,O=[N+]([O-])c1cc(Cl)cc(Cl)c1O,99.5%
17,O=C(c1ccccc1)C(c1ccccc1)N1CCOCC1 (stereo not given),94.4%
18,CC(=O)Nc1cc2c3c(cccc3c1)-c1ccccc1-2,0.506% (active)
19,Cc1cn2c(/C=C3/C(=O)Nc4c3ccc3ccccc43)c(C(F)(F)F)nc2s1,1.47% (active)
20,CC(=O)CC/C=C(\C)[C@H](O)[C@H](C)C(=O)O[C@H]1C[C@H](C)C=C2C=C[C@@]3(C)O[C@@H](O)CC(=O)[C@]3(C)[C@H]21,-21.3% (active)
